Test results: PubChem BioAssay (EPA / NIEHS)
Calls of active or inactive are those of the source. Rule for the calls: active = hit-call score of the fitted dose curve at least 0.9, where 1 is the maximum; inactive = score below 0.9.

Key:
[1] = ATG_CRE_CIS: Attagene CIS-FACTORIAL HepG2 Assay for human cAMP Responsive Element (CRE) binding protein 3 (AID 2282926); settings: HepG2 CRE cis-reporter, Attagene multiplexed mRNA; actives raise or lower the signal
Procedure, shortened: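 Human liver HepG2, transient MRTU transfection, 24 h compound exposure. Total RNA → oligo(dT) RT → PCR → 6-FAM primer extension → HpaI cut → CE. Activity called both directions vs DMSO.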

[2] = biological target: CCAAT/enhancer-binding protein beta (Homo sapiens) (UniProt P17676); experiment: ATG_C_EBP_CIS: Attagene CIS-FACTORIAL HepG2 Assay for human CCAAT/Enhancer Binding Protein (C/EBP) beta (AID 2282927); settings: HepG2 Attagene cis-factorial transcription factor reporter; actives raise or lower the signal
Procedure, shortened: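 Endogenous transcription factor activity in human liver HepG2 cells is inferred from induction of a CEBPB-linked reporter mRNA. Exposure lasts 24 h; activity is fitted in both directions relative to DMSO.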

[3] = ATG_CMV_CIS: Attagene CIS-FACTORIAL HepG2 Assay for human CMV (Internal Marker) (AID 2282928); settings: HepG2 CMV promoter reporter, transcription factor profiling; actives raise or lower the signal;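 note: endpoint acts as a background internal control marker rather than a target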
Procedure, shortened: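 After transient transfection of HepG2 with reporter transcription units driven by cis-regulatory promoters, cells receive test chemical for 24 h. Labeled reporter amplicons, digested with HpaI, are sized and quantified by capillary electrophoresis against DMSO.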

[4] = ATG_DR4_LXR_CIS: Attagene CIS-FACTORIAL HepG2 Assay for human Liver X Receptor (LXR), DR4 submotif (AID 2282929); settings: HepG2 Attagene DR4 cis-reporter, mRNA transcription; actives raise or lower the signal
Procedure, shortened: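 HepG2, transient MRTU transfection, cis-element (DR4) promoter; 24 h compound exposure; total RNA → oligo(dT) RT → PCR → 6-FAM primer extension → HpaI cut → CE. Gain/loss vs DMSO, bidirectional fit.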

[5] = biological target: Aryl hydrocarbon receptor (Homo sapiens) (UniProt P35869); experiment: ATG_Ahr_CIS: Attagene CIS-FACTORIAL HepG2 Assay for human Aryl Hydrocarbon Receptor (Ahr) (AID 2282930); settings: HepG2 AhR cis-factorial reporter transcription; actives raise or lower the signal
Procedure, shortened: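 Transient MRTU transfection of HepG2 → 24 h compound exposure → total RNA, oligo(dT) RT → PCR, 6-FAM extension, HpaI cut → CE fluorescence. DMSO = baseline; bidirectional curve fit.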

[6] = ATG_AP_2_CIS: Attagene CIS-FACTORIAL HepG2 Assay for human Activator Protein 2 (AP-2) (AID 2282932); settings: HepG2 AP-2 cis-reporter, Attagene transcription factor profiling; actives raise or lower the signal
Procedure, shortened: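 HepG2, transient MRTU transfection, cis-regulated reporters; 24 h compound exposure; RNA isolated, RT-PCR, 6-FAM labelling, HpaI digest, CE fluorescence. DMSO = negative control/baseline, bidirectional fit.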

[7] = ATG_BRE_CIS: Attagene CIS-FACTORIAL HepG2 Assay for human Bone Morphogenetic Protein (BMP) Response Element (BRE) (AID 2282933); settings: HepG2 BMP response element reporter, Attagene transcription factor profiling; actives raise or lower the signal
Procedure, shortened: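 Read-out: reporter mRNA induction quantified by RT-PCR and capillary electrophoresis after 24 h chemical exposure of transfected HepG2 cells. Endogenous factor activity on the BMP response element; gain or loss fitted against DMSO baseline.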

[8] = biological target: Retinoic acid receptor alpha (Homo sapiens) (UniProt P10276); experiment: ATG_DR5_RAR_CIS: Attagene CIS-FACTORIAL HepG2 Assay for human Retinoic Acid Receptor Alpha (RARE), DR5 submotif (AID 2282934); settings: HepG2 Attagene cis-factorial RARE DR5 reporter, mRNA; actives raise or lower the signal;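 for AC50: reporter responds to endogenous RAR alpha beta and gamma in HepG2 not RARA alone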
Procedure, shortened: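 Transient MRTU transfection of HepG2; 24 h compound treatment; TriZol RNA, oligo(dT) RT, PCR, FAM labelling, capillary electrophoresis. Bidirectional fit vs DMSO. Endogenous TF activity at DR5 RARE.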

[9] = biological target: Transcription factor E2F1 (Homo sapiens) (UniProt Q01094); experiment: ATG_E2F_CIS: Attagene CIS-FACTORIAL HepG2 Assay for human E2F Transcription Factor 1 (AID 2282935); settings: HepG2 Attagene cis-reporter, E2F reporter RNA transcripts; actives raise or lower the signal
Procedure, shortened: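 Cis-element reporter mRNA induction in transiently transfected HepG2, 24 h exposure. Activity fitted in both directions relative to DMSO negative control.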

[10] = ATG_AP_1_CIS: Attagene CIS-FACTORIAL HepG2 Assay for human Activator Protein 1 (AP-1) (AID 2282931); settings: HepG2 Attagene cis-factorial AP-1 reporter mRNA; actives raise or lower the signal
Procedure, shortened: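 Transient MRTU transfection of HepG2 → 24 h chemical treatment → RNA isolation, RT-PCR, 6-FAM labelling, HpaI digest → capillary electrophoresis. Fit: bidirectional, DMSO negative control.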

Chain of CCAAT/enhancer-binding protein beta (Homo sapiens) (P17676 whole entry, looked up): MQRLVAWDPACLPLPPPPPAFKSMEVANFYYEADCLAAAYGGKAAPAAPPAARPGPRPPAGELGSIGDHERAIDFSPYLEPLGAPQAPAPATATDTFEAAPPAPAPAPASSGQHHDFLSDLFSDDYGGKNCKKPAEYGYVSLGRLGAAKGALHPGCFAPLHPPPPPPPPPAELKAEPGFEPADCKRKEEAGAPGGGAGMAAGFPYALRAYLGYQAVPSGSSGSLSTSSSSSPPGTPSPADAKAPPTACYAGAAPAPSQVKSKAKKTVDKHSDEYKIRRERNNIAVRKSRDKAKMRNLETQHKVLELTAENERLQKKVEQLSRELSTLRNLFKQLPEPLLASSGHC
Chain of Aryl hydrocarbon receptor (Homo sapiens) (P35869 whole entry, looked up): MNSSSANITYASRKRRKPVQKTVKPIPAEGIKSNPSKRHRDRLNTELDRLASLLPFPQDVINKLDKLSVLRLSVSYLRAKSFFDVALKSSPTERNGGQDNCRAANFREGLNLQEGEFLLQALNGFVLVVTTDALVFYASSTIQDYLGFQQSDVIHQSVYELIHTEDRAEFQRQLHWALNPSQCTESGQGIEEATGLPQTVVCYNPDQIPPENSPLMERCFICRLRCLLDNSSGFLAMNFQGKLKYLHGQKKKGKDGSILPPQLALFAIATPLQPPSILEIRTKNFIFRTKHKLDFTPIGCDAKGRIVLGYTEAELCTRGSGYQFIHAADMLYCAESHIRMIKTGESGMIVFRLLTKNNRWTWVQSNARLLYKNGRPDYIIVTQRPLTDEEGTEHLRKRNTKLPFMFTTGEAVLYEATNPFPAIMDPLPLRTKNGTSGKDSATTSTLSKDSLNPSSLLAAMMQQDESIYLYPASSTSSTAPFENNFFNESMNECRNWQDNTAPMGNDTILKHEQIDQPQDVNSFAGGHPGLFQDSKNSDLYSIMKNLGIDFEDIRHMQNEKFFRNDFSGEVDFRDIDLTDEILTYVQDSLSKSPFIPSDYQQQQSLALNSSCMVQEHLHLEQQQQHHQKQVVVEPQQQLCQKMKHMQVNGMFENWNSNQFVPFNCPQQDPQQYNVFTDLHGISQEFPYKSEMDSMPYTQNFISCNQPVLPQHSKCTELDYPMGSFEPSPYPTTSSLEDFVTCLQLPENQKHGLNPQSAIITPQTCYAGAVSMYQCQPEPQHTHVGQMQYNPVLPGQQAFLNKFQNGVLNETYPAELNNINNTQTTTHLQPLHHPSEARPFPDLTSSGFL
Chain of Transcription factor E2F1 (Homo sapiens) (Q01094 whole entry, looked up): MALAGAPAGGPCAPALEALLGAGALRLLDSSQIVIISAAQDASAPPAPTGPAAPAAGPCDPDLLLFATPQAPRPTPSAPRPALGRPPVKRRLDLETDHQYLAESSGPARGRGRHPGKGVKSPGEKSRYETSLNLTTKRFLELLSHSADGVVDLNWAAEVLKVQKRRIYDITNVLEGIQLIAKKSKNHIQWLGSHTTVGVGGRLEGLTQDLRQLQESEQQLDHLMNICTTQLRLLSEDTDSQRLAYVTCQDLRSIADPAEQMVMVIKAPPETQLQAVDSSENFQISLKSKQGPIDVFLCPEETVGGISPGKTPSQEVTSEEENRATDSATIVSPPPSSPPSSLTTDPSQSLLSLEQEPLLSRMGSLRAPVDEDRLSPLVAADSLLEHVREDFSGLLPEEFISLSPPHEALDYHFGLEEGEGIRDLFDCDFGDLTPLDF
Chain of Retinoic acid receptor alpha (Homo sapiens) (P10276 whole entry, looked up): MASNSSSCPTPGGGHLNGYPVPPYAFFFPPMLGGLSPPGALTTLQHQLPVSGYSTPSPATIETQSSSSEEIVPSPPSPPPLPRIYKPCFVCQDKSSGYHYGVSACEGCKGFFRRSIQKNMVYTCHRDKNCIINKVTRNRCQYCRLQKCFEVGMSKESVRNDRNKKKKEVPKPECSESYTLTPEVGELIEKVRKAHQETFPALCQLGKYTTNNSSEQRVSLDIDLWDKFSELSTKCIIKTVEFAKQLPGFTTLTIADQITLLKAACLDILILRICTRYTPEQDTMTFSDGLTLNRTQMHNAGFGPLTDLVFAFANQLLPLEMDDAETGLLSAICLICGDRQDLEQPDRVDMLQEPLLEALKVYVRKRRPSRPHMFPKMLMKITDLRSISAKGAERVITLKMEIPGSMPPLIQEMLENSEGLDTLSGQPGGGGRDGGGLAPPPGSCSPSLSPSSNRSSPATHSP

Structure (SMILES)	outcome [1]	outcome [2]	outcome [3]	outcome [4]	outcome [5]	outcome [6]	outcome [7]	outcome [8]	outcome [9]	AC50 [4]	AC50 [7]	outcome [10]	AC50 [5]	AC50 [1]	AC50 [10]	AC50 [8]
OCc1cccc(Oc2ccccc2)c1	inactive	inactive	inactive	inactive	inactive	inactive	inactive	inactive	inactive	–	–	–	–	–	–	–
CC(=O)O[C@H]1C[C@@H]2CC[C@@]1(C)C2(C)C	inactive	inactive	inactive	inactive	inactive	inactive	inactive	inactive	inactive	–	–	–	–	–	–	–
CCCCCCCCCCCCN1CCCCCC1=O	inactive	inactive	inactive	–	inactive	inactive	–	inactive	inactive	18.6 µM (active)	16.4 µM (active)	–	–	–	–	–
CCCCC1(COC(=O)CCC(=O)O)C(=O)N(c2ccccc2)N(c2ccccc2)C1=O	inactive	inactive	inactive	inactive	inactive	inactive	–	–	inactive	–	–	inactive	–	–	–	–
BrCc1cccc(Oc2ccccc2)c1	inactive	inactive	inactive	–	inactive	inactive	–	–	inactive	159 µM (active)	–	inactive	–	–	–	–
Nc1c(S(=O)(=O)O)cc(Br)c2c1C(=O)c1ccccc1C2=O	inactive	inactive	inactive	inactive	–	inactive	inactive	–	inactive	–	–	–	9.82 µM (active)	–	–	–
CCC1(C)NC(=O)NC1=O (centres undefined)	inactive	inactive	inactive	inactive	inactive	inactive	inactive	inactive	inactive	–	–	–	–	–	–	–
C=CC(C)(O)CCC=C(C)C (centres undefined)	inactive	inactive	inactive	inactive	inactive	inactive	–	–	inactive	–	–	inactive	–	–	–	–
CCO/C=C1\N=C(c2ccccc2)OC1=O	inactive	inactive	inactive	inactive	inactive	inactive	inactive	inactive	inactive	–	–	–	–	–	–	–
COC(C)(C)CCCC(C)CC=O (centres undefined)	inactive	inactive	inactive	inactive	inactive	inactive	inactive	inactive	inactive	–	–	–	–	–	–	–
CC1(C)C(=O)N(Cl)C(=O)N1Br	inactive	inactive	–	inactive	inactive	inactive	inactive	–	inactive	–	–	inactive	–	–	–	–
CCCCCCCCN1CCCC1=O	–	inactive	–	inactive	inactive	inactive	inactive	inactive	inactive	–	–	inactive	–	151 µM (active)	–	–
CC1(C)C2=CCCC(C)(C)[C@]23CC[C@H]1C3	inactive	inactive	–	–	inactive	inactive	inactive	inactive	inactive	100 µM (active)	–	–	–	–	100 µM (active)	–
CC(=O)OCCCc1ccccc1	inactive	inactive	–	inactive	inactive	inactive	inactive	inactive	inactive	–	–	inactive	–	–	–	–
c1ccc(Oc2ccccc2)cc1	inactive	inactive	–	inactive	inactive	inactive	inactive	inactive	inactive	–	–	inactive	–	–	–	–
CN(C)c1ccncc1	inactive	inactive	–	inactive	inactive	inactive	inactive	inactive	inactive	–	–	–	–	–	–	–
CCc1cc(Cc2cc(CC)cc(C(C)(C)C)c2O)c(O)c(C(C)(C)C)c1	–	inactive	–	–	inactive	inactive	–	–	inactive	14.8 µM (active)	4.81 µM (active)	–	–	19.1 µM (active)	9.51 µM (active)	2.28 µM (active)
CC(C)(C)c1ccc(C(=O)O)cc1	inactive	inactive	–	inactive	inactive	inactive	–	inactive	inactive	–	–	inactive	–	–	–	–
COc1cc(C(C)C)ccc1C	inactive	inactive	–	inactive	inactive	inactive	inactive	inactive	inactive	–	–	inactive	–	–	–	–
